Compound activity deposited in PubChem BioAssay by several laboratories.
DTT redox prof: compounds producing H2O2 with reducing agent – biochemical, NIH compound library profiling, artefact control for MLSCN library redox annotation, primary screen; DTT-dependent redox cycling H2O2, phenol red/HRP absorbance; 100% = 100 µM peroxide control, 0% = buffer; activation, % at 10 µM; hit rate 0.03% among 200,000; AID 878;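 active means activation of at least 50% relative to the plate's high and low controls in the primary single-dose screen; inactive means activation below 50%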;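 further: compound incubated with DTT at 0.8 mM final as the reducing agent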
Efa HMGR inh: blocks class II HMG-CoA reductase of Enterococcus faecalis. inhibition, % at 10 µM. purified E. faecalis HMGR, NADPH absorbance 340 nm kinetic. hit rate 0.41% among 190,000;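 active means inhibition above a set limit, the median over all tested compounds plus 3 SD, cut at about 9.5% in these data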;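 further: enzyme runs in reverse so mevalonate oxidation gives rising NADPH absorbance; 0% = complete reaction with DMSO and 100% = background rate lacking mevalonate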
p-CIP stab down: lowers stability of the mouse p/CIP coactivator protein; Q05BA5; F442A p/CIP-EGFP cells, EGFP fluorescence, 16 h; decrease of EGFP signal, % at 10 µM; hit rate 0.01% among 290,000;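 active means EGFP signal decrease of at least 30% at 10 µM or well 3 SD below plate mean, unless failing retest; inactive means the rest, including hits failing retest or dose response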
Tb hexokinase: blocks Trypanosoma brucei hexokinase 1 activity; hit rate 0.11% among 220,000; recombinant TbHK1, G6PDH-coupled NADH A340; AID 1430; inhibition, % at 10 µM;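 active means inhibition of 50% or more in the single-dose primary screen; inactive means inhibition below 50%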
Furin inh: human furin inhibition; P09958; hit rate 0.061% among 220,000; purified furin, fluorogenic substrate cleavage; inhibition, % at 20 µM or 30 µM; AID 463115; in the data active means inhibition above about 25%
Target sequence (P09958 108-714 limits assumed): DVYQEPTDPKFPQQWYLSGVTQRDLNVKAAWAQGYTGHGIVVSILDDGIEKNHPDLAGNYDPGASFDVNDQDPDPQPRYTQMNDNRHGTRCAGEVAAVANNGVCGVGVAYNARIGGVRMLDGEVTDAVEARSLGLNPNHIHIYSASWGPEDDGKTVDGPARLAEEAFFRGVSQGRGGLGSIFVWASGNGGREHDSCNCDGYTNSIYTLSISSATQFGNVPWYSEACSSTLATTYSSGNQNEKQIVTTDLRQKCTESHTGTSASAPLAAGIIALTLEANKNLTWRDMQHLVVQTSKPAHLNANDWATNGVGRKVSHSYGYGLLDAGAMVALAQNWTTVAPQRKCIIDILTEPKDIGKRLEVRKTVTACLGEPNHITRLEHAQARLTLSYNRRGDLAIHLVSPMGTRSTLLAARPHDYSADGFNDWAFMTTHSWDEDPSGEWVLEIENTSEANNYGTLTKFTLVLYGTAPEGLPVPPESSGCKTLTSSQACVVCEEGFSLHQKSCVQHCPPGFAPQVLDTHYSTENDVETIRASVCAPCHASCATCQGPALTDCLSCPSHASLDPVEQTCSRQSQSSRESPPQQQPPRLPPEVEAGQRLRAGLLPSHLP
p97 ATPase inh: inhibitors of human p97 ATPase. hit rate 0.42% among 220,000. inhibition, % at 8 µM. recombinant p97 ATPase, Kinase-Glo ATP luminescence, 3 h. P55072; in the data active means inhibition above about 15%;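 further: 0% = DMSO vehicle and 100% = wells lacking enzyme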
Starred values were filed as active, the others as inactive; / = no result shown. In the library only some 0.74% were active in any assay of this set; here they are far more common.

SMILES	DTT redox prof	Efa HMGR inh	p-CIP stab down	Tb hexokinase	Furin inh	p97 ATPase inh
Cc1ccc(NC(=O)Cn2cccc2)cc1Cl	3	1	7	1	7	0
O=C(COC(=O)CCc1c[nH]c2ccccc12)NC1CCS(=O)(=O)C1 (stereo not drawn)	2	15*	-7	-3	-14	-1
CCC(=O)NC(=S)NNC(=O)c1ccc(OC)cc1	1	0	-8	-2	-23	1
Cn1nc([N+](=O)[O-])nc1Sc1nnnn1-c1ccc(C(=O)O)cc1	-1	17*	-9	-2	-25	6
CCOc1nc(NCCO)nc(Nc2ccccc2F)n1	0	-4	0	-4	-18	4
CSCC[C@H](N)C(=O)N1CCC(C(=O)N[C@H](C)C(=O)NC(C)c2ccccc2)CC1 (stereo partly drawn)	/	/	0	/	/	/
Cc1ccc(C(=O)Nn2cnnc2)cc1S(=O)(=O)N1CCOCC1	/	/	11	-7	-33	5
CCC(OC(=O)C1=Cc2ccccc2OC1)C(=O)NCc1ccco1 (stereo not drawn)	-1	12*	0	-8	-26	2
CCOc1cc(/C=N\NC(=O)OC)ccc1OC(=O)c1ccco1	0	-2	-2	-1	-13	1
CC(C)OC(=O)NC(C)(C)COC(=O)Nc1cccc(Cl)c1	1	16*	-24	5	-29	-5
COc1cc(N/C(N)=N/c2nc(C)cc(C)n2)cc(OC)c1	/	/	8	/	/	/
O=C(Nc1ccccc1-c1ccccc1)c1ccc(=O)[nH]n1	/	/	-2	/	/	/
Cc1cc(N2CCN(c3nc(-c4ccc([N+](=O)[O-])cc4)cs3)CC2)c2ccccc2n1	0	14*	-4	-7	-29	3
NS(=O)(=O)c1cccc(NC(=O)COC(=O)C2CCCCC2)c1	0	11*	-21	-2	-13	4
CC(C)(C)C1=C(C#N)C(c2ccc3c(c2)OCO3)C(C#N)=C(N)O1 (stereo not drawn)	0	11*	3	-5	-18	2
COCc1cc(CN2CCCC(C(=O)Nc3cccc(-n4cnnn4)c3)C2)ccc1OC (stereo not drawn)	/	/	-6	/	/	/
Cc1cccc(NC(=O)c2ccc(-c3ccccc3[N+](=O)[O-])o2)c1	0	10*	0	-10	-26	5
CC(=O)Nc1ccc(S(=O)(=O)Nc2cccc(-c3ccc4nncn4n3)c2)cc1	0	11*	6	-6	-29	-1
CCC(=O)N(Cc1ccco1)c1nc(-c2ccc(OC)cc2)cs1	3	12*	-15	0	-17	7
O=C(c1cc2cc([N+](=O)[O-])ccc2oc1=O)N1CCN(C2CCCCC2)CC1	0	9.7*	-28	-17	-28	1
COc1cc(C)nc(Oc2ccc(OCCOc3ccccc3)nn2)n1	0	19*	-14	4	-25	2
CC(C)OC(=O)NCCOC(=O)Nc1cccc(Cl)c1	1	0	-4	43	-3	-3
CC(=O)c1ccc(OCCn2c(SCC(=O)O)nc3ccccc32)cc1	/	/	-6	/	/	/
CC(=O)Nc1ccc(S(=O)(=O)N2CCN(c3ccccn3)CC2)cc1	0	4	-6	-1	-8	-5
Cc1cc(C)cc(-n2c(C)cc(/C=N/NC(=O)CN(c3c(C)cccc3C)S(C)(=O)=O)c2C)c1	0	-5	-8	-27	-13	-1
SMILES	DTT redox prof	Efa HMGR inh	p-CIP stab down	Tb hexokinase	Furin inh	p97 ATPase inh
O=C1NC(=O)/C(=C\c2cn(CC(=O)N3CCOCC3)c3ccccc23)S1	/	/	6	/	/	/
Cn1nnc2cc(C(=O)Nc3ccc4ccccc4c3)ccc21	0	13*	-5	-4	-21	3
COCCC1CCCCN1C(=O)c1cccc(OC2CCN(C3CCCC3)CC2)c1 (stereo not drawn)	-1	-3	-1	0	-27	-1
O=C(NCc1n[nH]c(=S)n1-c1cccc(C(F)(F)F)c1)c1ccc(S(=O)(=O)N2CCCCC2)cc1	/	/	-11	/	/	/
COc1ccc(C(=O)NCCN2CCOCC2)cc1OC	1	-2	-1	2	30*	7
O=C(CCl)Nc1cn(-c2ccccc2)nc1-c1ccccc1	-1	-6	-20	4	-2	15*
O=C(O)c1ccc(NS(=O)(=O)c2ccc(Cl)c(C(=O)Nc3ccccc3[N+](=O)[O-])c2)cc1	/	/	-5	/	/	/
